Results from PubChem BioAssay (NCI).
About 79,000 compounds went through this panel and 15% of them were active in at least one assay; those are over-represented in the sample as a whole. Calls of active or inactive are those of the source. Rule as the data show it: active = growth inhibition above about 70%; inactive = the rest. Where a SMILES comes first, the peptide text is derived from it. [ ]: non-standard residue; d: D form. The star is where a group is joined. Ac5c = NC1(C(=O)O)CCCC1; Cbz = O=C(OCc1ccccc1)*

Legend:
[1] = NCI Yeast Anticancer Drug Screen. Data for the rad50 strain (AID 155);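 also: 0% = growth of vehicle-only cultures of the same strain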; details: S. cerevisiae rad50 strain growth inhibition; at 50.0 µM; active compounds read high
Procedure, shortened: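 A DNA repair-deficient yeast mutant serves as the test organism; compound-induced growth inhibition is calculated against vehicle-treated cells.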

[2] = NCI Yeast Anticancer Drug Screen. Data for the mec2-1 strain (AID 157); details: S. cerevisiae mec2-1 strain, at 50.0 µM, active compounds read high
Procedure, shortened: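 Test agents were screened against the mec2-1 yeast strain, with defined DNA repair or cell cycle alteration. Growth was scored as inhibition against vehicle-only controls.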

[3] = NCI Yeast Anticancer Drug Screen. Data for the sgs1 mgt1 strain (AID 161);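 also: 0% = growth of cultures given vehicle only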; details: S. cerevisiae sgs1 mgt1 strain, at 50.0 µM, active compounds read high
Procedure, shortened: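 Genetically altered yeast, compound exposure, growth inhibition relative to vehicle.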

[4] = NCI Yeast Anticancer Drug Screen. Data for the cln2 rad14 strain (AID 165);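 also: 0% = growth equal to vehicle treated cultures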; details: S. cerevisiae cln2 rad14 strain, at 50.0 µM, active compounds read high
Procedure, shortened: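 Growth of compound-exposed yeast (cln2 rad14 genotype) measured and expressed as inhibition relative to vehicle.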

[5] = NCI Yeast Anticancer Drug Screen. Data for the bub3 strain (AID 167); details: S. cerevisiae bub3 mutant strain, at 50.0 µM, active compounds read high
Procedure, shortened: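 Inhibition values come from growth of compound-treated mutant yeast normalised to vehicle-treated controls.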

[6] = NCI Yeast Anticancer Drug Screen. Data for the mlh1 rad18 strain (AID 175); details: S. cerevisiae mlh1 rad18 strain growth inhibition; at 50.0 µM; active compounds read high
Procedure, shortened: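 In this whole-cell yeast screen, a strain with altered DNA damage repair is challenged with compound, and its growth is measured against matched vehicle-treated controls.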

Measured: growth inhibition

ClC[C@H]1C[C@@H]2C[C@@H]1[C@H]1O[C@@H]21
inactive: [1] -7.4% | [2] -21.6% | [3] -11.2% | [4] -5.35% | [5] -9.6% | [6] 10.8%

CN(C)NC(=O)Oc1ccc(Cl)cc1
inactive: [1] -0.25% | [2] -0.35% | [3] -11.4% | [4] -4.55% | [5] -33.3% | [6] 2.75%

NNC(=O)c1nc[nH]c1C(=O)NN
inactive: [1] 2.95% | [2] -2.6% | [3] 21.5% | [4] -14.3% | [5] -7.6% | [6] 32%

COc1ccc(/C=N/N2CCN(/N=C/c3ccc(OC)cc3)CC2)cc1
inactive: [1] 9.85% | [2] 9.7% | [3] 9.2% | [4] -6.1% | [5] 5.1% | [6] -5.35%

C/C(CCc1cnc2ccccc2c1)=N/NC(N)=O
inactive: [1] 69.2% | [2] 27.5% | [4] 37.8% | [5] 67.3%
active: [3] 85.7% | [6] 95.6%

COC(=O)CCBr
inactive: [1] -19.8% | [2] 8.15% | [3] 28.8% | [4] -18.2% | [5] -1.9% | [6] 3.5%

O=C1NC(c2ccco2)N2C(=O)NC(c3ccco3)N12 (stereo not drawn)
inactive: [1] 15.2% | [2] 21.5% | [3] 24.5% | [4] 12.6% | [5] 18.6% | [6] 16.7%

CCN1CCCC(Nc2cc(C)nc(/N=C(\N)Nc3ccc(Cl)c(Cl)c3)n2)C1 (stereo not drawn)
active: [1] 97.2% | [2] 98% | [3] 98.4% | [4] 87.3% | [5] 96.1% | [6] 98%

CN(c1ccc(C(=O)c2ccc(N(C)S(C)(=O)=O)cc2)cc1)S(C)(=O)=O
inactive: [1] -22.6% | [2] -27.9% | [3] -8.05% | [4] -2.35% | [5] 4.5% | [6] -6.6%

CC(O)CN1CCCC1 (stereo not drawn)
inactive: [1] 5.75% | [2] -21.9% | [3] -4% | [4] 6.2% | [5] 0.6% | [6] 9.35%

CC1(C)OC2COC(CN(N=O)C(N)=O)C2O1 (stereo not drawn)
inactive: [1] 15.2% | [2] -15.7% | [3] -8.15% | [4] -75% | [5] -17.4% | [6] 5.75%

CC1=C(C)C(=O)C=CC1=O
inactive: [1] 19.9% | [2] 6.3% | [3] 5.3% | [4] -1% | [5] 3.95% | [6] 12%

Brc1cccc(C2SCc3nc4ccccc4n32)c1 (stereo not drawn)
inactive: [1] 33% | [2] 16.9% | [3] 37.2% | [4] 19.9% | [5] 19.2% | [6] 21.4%

CN(C)CCCC1(O)c2ccccc2Sc2cc(Cl)ccc21 (stereo not drawn)
inactive: [1] 12.9% | [2] 12.9% | [3] 17.9% | [4] 18.6% | [5] 12.7% | [6] 25.9%

C/C(=N\N=C(/C)c1ccc(-c2ccccc2)cc1)c1ccc(-c2ccccc2)cc1
inactive: [1] 1.2% | [2] -27.8% | [3] 19.1% | [4] 2.2% | [5] 20.8% | [6] 13.3%

CCCCCCCCN1N=C(C)CCC1=O
inactive: [1] -7.55% | [2] -9.2% | [3] -0.45% | [4] -23.7% | [5] -25.7% | [6] -8.55%

CCCC(=O)Nc1cc(C(=O)N2C[C@H]3C[C@@]34C2=CC(=O)c2[nH]cc(C)c24)n(COC)c1
inactive: [1] 43.9% | [2] 59.2% | [3] 68.2% | [4] 41.4% | [5] 5.85% | [6] 69.8%

CSCCCS/C1=C/CCCCCCCCCC1
inactive: [1] -1.85% | [2] 11% | [3] -21.9% | [4] 14.8% | [5] -9.35% | [6] -38.6%

CC(=O)NC(C=O)C(O)C(O)C(O)CO (stereo not drawn)
inactive: [1] -29.4% | [2] -24.8% | [3] -11.1% | [4] -16.2% | [5] -7% | [6] 2.25%

CC1(C)CCCC(OC(=O)c2ccc([N+](=O)[O-])cc2)C1 (stereo not drawn)
inactive: [1] 10.4% | [2] -17.5% | [3] -1.3% | [4] -2.05% | [5] 7.5% | [6] -10.6%

c1ccc(CN2CCC(=NN3CCCCC3)CC2)cc1
inactive: [1] 19.9% | [2] -9.5% | [3] 23.2% | [4] 15.2% | [5] 17.9% | [6] -8.55%

O=C(CCl)OCCCc1ccccc1
inactive: [1] -10.6% | [2] 44.2% | [3] 49.6% | [4] -6.3% | [5] 17% | [6] 36%

C[n+]1c(-c2ccc(/C=N/NC(=O)c3cc(O)c(C(=O)N/N=C/c4ccc(-c5cn6ccccc6[n+]5C)cc4)cc3O)cc2)cn2ccccc21
inactive: [1] -31% | [2] -13.5% | [3] -15.7% | [4] -39.5% | [5] -31.9% | [6] -10.5%

COc1ccc2ncc(C)c(CO)c2c1
inactive: [1] 3.25% | [2] -6.05% | [3] -1.65% | [4] -50.9% | [5] 0.75% | [6] -2.65%

C=C(CN(CC)CC)C1(c2ccccc2)CC2(CCCC2)C(=O)O1 (stereo not drawn)
inactive: [1] 20.9% | [2] 23.9% | [3] 1.15% | [4] 3.6% | [5] 10.2% | [6] 5.65%

CCOc1c(OC)cc(-c2nnc(SCCN(CC)CC)o2)cc1OC
inactive: [1] 11.4% | [2] 0.35% | [3] 7.1% | [4] 16.7% | [5] 0.15% | [6] -7.05%

CC1CCc2c(ccc3ccccc23)C1 (stereo not drawn)
inactive: [1] -0.25% | [2] -16.4% | [3] -3.55% | [4] -4.55% | [5] -16.8% | [6] -2.05%

COC(OC)(c1ccccc1)c1ccccc1
inactive: [1] -33% | [2] -27.4% | [3] -33% | [4] -11.1% | [5] -40.6% | [6] -18.6%

C/C=C/c1cc(C=O)cc(OC)c1O
inactive: [1] 0.15% | [2] -8.1% | [3] -5.4% | [4] -10.6% | [5] -4.4% | [6] 5.75%

CC1=NN(c2nc(N)nc(CCl)n2)C(C)(C)C1
inactive: [1] -8.1% | [2] -0.1% | [3] -6.7% | [4] -4.75% | [5] 17.1% | [6] -77.9%

CC1CCN(C(=O)Nc2ccccc2)CC1
inactive: [1] -7.1% | [2] -17.2% | [3] 4.9% | [4] -51.3% | [5] -6.05% | [6] -10.7%

CC=C/C=C/[C@@H]1O[C@](O)([C@H](CC)C(=O)NC/C=C/C=C(\C)[C@@H](OC)[C@@H](C)[C@@H]2O[C@H](/C=C/C=C/C=C(\C)C(=O)c3c(O)cc[nH]c3=O)[C@H](O)[C@@H]2O)[C@H](O)[C@H](O)C1(C)C
inactive: [1] 35.2% | [2] 18.9% | [3] 38.9% | [4] 36.2% | [5] 29.9% | [6] 15.6%

COC(=O)c1cc(C(C)O)nc2ccccc12 (stereo not drawn)
inactive: [1] 4.95% | [2] 3.95% | [3] 6.25% | [4] 0.65% | [5] 27% | [6] 6.35%

CN(C)C12CCCCCC1S(=O)(=O)C2 (stereo not drawn)
inactive: [1] -0.05% | [2] -20.1% | [3] 0.85% | [4] -17.6% | [5] -22.4% | [6] 3.45%

COc1ccc2c(c1)CC1(CC2)NCC(=O)NC1=O (stereo not drawn)
inactive: [1] 7.9% | [2] 15.6% | [3] -11.8% | [4] -2% | [5] 5.8% | [6] 12.4%

O=C(O)CNC(=O)C1(NC(=O)CNC(=O)OCc2ccccc2)CCCC1 (Cbz-Gly-[Ac5c]-Gly-OH)
inactive: [1] 4.7% | [2] 20.3% | [3] 11.2% | [4] -2.3% | [5] -5.05% | [6] 18.3%

CS(=O)(=O)OCC(O)C(O)C(OS(C)(=O)=O)C(O)COS(C)(=O)=O (stereo not drawn)
inactive: [1] 7.1% | [2] 1.75% | [3] -7.75% | [4] 21.3% | [5] -8.55% | [6] 7.35%

COC(=O)c1ccccc1N=Cc1cc(Cl)ccc1O
inactive: [1] 21.5% | [2] 23.1% | [3] 35.9% | [4] 6.1% | [5] 19.6%
active: [6] 88.2%
